Source: PubChem (several laboratories)
IDE cell activ – IDE (human) activation, cell-based; P14735; HEK cells, FAbeta-B cleavage, fluorescence polarization; 0% vehicle, 100% cell-free pure enzyme wells; activation, % at 5.96 µM; 340,000 tested, 0.073% active; AID 493087;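 active = activation above the mean of all tested compounds plus 3 SD, set per screening campaign, cut at about 17% in these data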
Target sequence (P14735 whole entry, looked up): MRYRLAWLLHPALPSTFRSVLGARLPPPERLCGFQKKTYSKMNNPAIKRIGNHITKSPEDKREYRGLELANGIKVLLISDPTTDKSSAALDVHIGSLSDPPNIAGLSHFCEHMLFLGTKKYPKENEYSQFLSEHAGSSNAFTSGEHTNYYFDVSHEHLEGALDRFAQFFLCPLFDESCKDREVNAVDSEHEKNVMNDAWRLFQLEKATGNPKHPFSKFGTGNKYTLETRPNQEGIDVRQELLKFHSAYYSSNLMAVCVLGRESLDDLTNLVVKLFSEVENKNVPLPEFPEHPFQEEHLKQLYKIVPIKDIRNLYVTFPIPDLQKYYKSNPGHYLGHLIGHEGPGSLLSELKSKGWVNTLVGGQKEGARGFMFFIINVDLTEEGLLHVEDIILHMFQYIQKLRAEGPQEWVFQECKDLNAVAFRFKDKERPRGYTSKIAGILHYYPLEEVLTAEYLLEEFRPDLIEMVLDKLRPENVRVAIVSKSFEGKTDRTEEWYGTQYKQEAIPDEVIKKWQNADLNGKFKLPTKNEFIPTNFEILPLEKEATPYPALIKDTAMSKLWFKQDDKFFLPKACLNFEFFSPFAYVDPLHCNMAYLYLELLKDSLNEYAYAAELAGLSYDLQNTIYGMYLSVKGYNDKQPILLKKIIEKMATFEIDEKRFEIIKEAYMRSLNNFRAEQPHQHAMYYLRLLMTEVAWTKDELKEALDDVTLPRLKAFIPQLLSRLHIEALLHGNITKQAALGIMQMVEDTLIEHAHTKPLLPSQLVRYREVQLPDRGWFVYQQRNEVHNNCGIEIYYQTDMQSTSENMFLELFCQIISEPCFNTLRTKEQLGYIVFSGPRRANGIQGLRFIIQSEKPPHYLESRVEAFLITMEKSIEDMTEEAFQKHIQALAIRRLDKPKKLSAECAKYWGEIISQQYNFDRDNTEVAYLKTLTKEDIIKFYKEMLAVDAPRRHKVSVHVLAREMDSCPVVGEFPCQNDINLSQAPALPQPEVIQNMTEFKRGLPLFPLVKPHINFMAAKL
CRFBP-R2 block – antagonists of CRF-binding protein/CRF-R2 receptor complex; AID 588475; 350,000 tested, 0.59% active; HEK293 CRF-R2/CRF-BP, CRF-induced calcium fluorescence; inhibition, % at 11.8 µM;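 active = inhibition of the ligand-induced calcium signal above about 50% at the single tested concentration, limit read from the data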
Myeloid diff MLP – myeloid differentiation induction. ER-HoxA9 myeloid progenitors, lysozyme-GFP differentiation, flow cytometry. calls only at 10 µM. 360,000 tested, 1% active. AID 624256;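 active = normalized GFP-positive differentiation at or above the plate's own cutoff, the solvent-only control mean plus 3 SD; inconclusive = no clear call, values can overlap the other calls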;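 also: cells exposed to compound for four days before flow analysis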
CRFBP-R2 agonist – agonists of human CRF-binding protein/CRF-R2 receptor complex; HEK293 CRF-R2/CRF-BP, calcium dye fluorescence (FLIPR); percent of saturating CRF peptide response; 350,000 tested, 0.46% active; activation, % at 13.2 µM; AID 588473;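 active = activation of at least 50%, plus an integration ratio under a set limit after plate pattern correction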
TPT1 inh – C. albicans TPT1 enzyme inhibition. recombinant caTPT1, FP RNA substrate dephosphorylation. inhibition, % at 5 µM. 300,000 tested, 0.81% active;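 active = inhibition above the mean of all tested compounds plus 3 SD, set per screening campaign, cut at about 24% in these data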
IDE inh – cellular human IDE inhibition | P14735 | HEK cells, FAbetaB cleavage, fluorescence polarization | inhibition, % at 5.59 µM | 320,000 tested, 0.41% active | AID 434962;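 active = percent inhibition above the average of all tested compounds plus 3 SD, set per screening campaign, cut at about 16% in these data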;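 also: IDE supplied by intact live HEK cells; FP after avidin binding of uncleaved biotin substrate so inhibition keeps polarization high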
Numbers stand for hits; i = inactive; ? = inconclusive; nt = not tested or not shown; + = active, no number; ! = not active in a repeat. Rows were chosen to be rich in hits. Some 2.6% of all compounds tested hit in one or more screens of this group.

SMILES | IDE cell activ | CRFBP-R2 block | Myeloid diff MLP | CRFBP-R2 agonist | TPT1 inh | IDE inh
N#Cc1c(N)n(CCOC(=O)c2cccc(Br)c2)c2nc3ccccc3nc12 | i | i | i | i | i | i
O=S(=O)(c1ccccc1)N1N=C(c2ccccc2)CC1c1ccccc1F (centres undefined) | i | i | i | i | i | i
CSCCNC(=O)C1(C)CCN1C(=O)CCc1ccccc1 (centres undefined) | nt | nt | i | nt | nt | nt
CN=CC1=C(O)c2ccccc2C1=O | i | i | i | i | i | i
S=c1[nH]nc(C2CCCCC2)n1/N=C/C(Cl)=C\c1ccccc1 | i | i | + | i | i | i
Cc1ccc(C)n1NC(=O)c1ccccc1[N+](=O)[O-] | i | i | i | i | i | i
CCc1ccc(OCC(=O)c2c(O)c3ccccc3oc2=O)cc1 | i | i | i | i | i | i
COc1cc(/C=C2\SC(=O)N(c3cccc(Cl)c3)C2=O)cc([N+](=O)[O-])c1O | i | 53.7 | i | i | nt | nt
Cc1ccc2c(c1)N(C(=O)CCC(=O)N1CCN(c3ccccn3)CC1)CCO2 | i | i | i | 55.3 | i | i
Cc1cc(-c2ccc(N=Nc3c(S(=O)(=O)O)cc4cc(S(=O)(=O)O)cc(N)c4c3O)c(C)c2)ccc1N=Nc1c(S(=O)(=O)O)cc2cc(S(=O)(=O)O)cc(N)c2c1O | nt | nt | nt | nt | 80.0 | i
O=C(COC(=O)c1ccc(S(=O)(=O)NCc2ccco2)cc1)Nc1ccc(OC(F)F)cc1 | i | i | i | i | i | i
COc1ccc(C(=O)NC(=S)NNC(=O)c2ccccc2C)cc1 | i | i | i | 116.1 | i | i
CC(=O)Nc1ccc(NC(=O)C(C)OC(=O)C2CCN(S(=O)(=O)c3cccs3)CC2)cc1 (centres undefined) | i | i | i | i | i | i
COc1ccc(N=NC2=C(O)CC(C)(C)CC2=O)cc1 | i | i | i | i | i | i
CCO/C=C1/C(=O)N(c2ccccc2OC)C(=O)c2ccccc21 | i | i | i | i | i | i
COc1ccc(-c2nnn(CC(=O)N(Cc3cccs3)C(C)C(=O)NC3CCCC3)n2)cc1OC (centres undefined) | i | i | + | i | i | i
Cc1ccc(/C(O)=C/c2nc3ccccc3oc2=O)cc1 | nt | i | i | 60 | i | i
COc1ccc(-c2nc3ccc(C)cn3c2Cc2ccsc2)cc1OC | nt | nt | i | nt | nt | nt
COc1cc(/C=C2/C(=O)NN(c3ccc(C)c(Cl)c3)C2=O)cc([N+](=O)[O-])c1O | i | i | + | i | nt | nt
Cn1c(C(=O)NC2CCCCC2)cc2sccc21 | i | i | i | i | i | i
O=c1cc(C(F)(F)F)[nH]c2ccc(OC(F)(F)F)cc12 | nt | 69 | i | i | i | i
O=C(NCCN1CCOCC1)c1ccc(Cl)cc1 | i | i | i | i | i | i
Cc1ccc2oc(=O)c(/C=C(\O)c3ccco3)nc2c1 | i | i | i | 147 | i | i
CN1CCN(S(=O)C23CC4CC(CC(C4)C2)C3)CC1 (centres undefined) | i | i | i | i | i | i
CCc1nnc(NS(=O)(=O)c2ccc(NC(=O)c3ccc(Cl)cc3)cc2)s1 | i | i | i | i | i | i
SMILES | IDE cell activ | CRFBP-R2 block | Myeloid diff MLP | CRFBP-R2 agonist | TPT1 inh | IDE inh
Cc1ccc(C)c(NC(=O)C[n+]2ccccc2)c1 | i | i | nt | i | i | i
COc1ccc(OC2C(=O)N(Cc3ccc(F)cc3)C2c2cc(OC)c(OC)c(OC)c2)cc1 (centres undefined) | i | 123 | i | i | i | i
COc1ccc(C(=O)/C(C#N)=N/Nc2cccc([N+](=O)[O-])c2)cc1 | i | 56.9 | i | i | nt | nt
Nc1ccc(C(=O)N/N=C/c2cccc(Oc3ccccc3)c2)cc1 | i | i | i | i | nt | nt
CC(C)(C)OC(=O)N1CCCN(C(=O)Nc2ccccc2)CC1 | nt | i | i | i | i | i
COC(=O)c1ccn(CC(=O)NC2CCCCC2)n1 | i | i | + | i | i | i
Cc1ccc(S(=O)(=O)N2CCCCC2)cc1NC(=O)CSc1ncnc2ccccc12 | i | i | i | i | i | i
CCCCCC(=O)N1CC2(CC(c3cccc(NC(=O)CC)c3)=NO2)C[C@H]1C(N)=O (some centres undefined) | i | 79.0 | i | i | i | i
Nc1c(C(=O)N2CCCCCC2)oc2ccccc12 | i | 112.5 | i | i | i | i
CCCNC(=O)C1(C)CCN(C(=O)c2c(Cl)cccc2Cl)C1 (centres undefined) | nt | nt | i | nt | nt | nt
CC(C)N(C(=O)[C@H]1C[C@H](CC(=O)NCCC2=CCCCC2)C(=O)N2CCc3c([nH]c4ccc(Cl)cc34)[C@]12C)C(C)C | i | 65 | i | i | nt | nt
CCn1c(COc2ccccc2C)nc2ccccc21 | i | i | i | 73.3 | i | i
O=C(Nc1ccccc1C(=O)Nc1ccccc1C(=O)O)c1ccccc1 | i | 53 | i | i | i | i
O=C(O)c1ccc(-n2c(/C=C/c3cccc([N+](=O)[O-])c3)nc3ccccc3c2=O)cc1 | i | i | i | i | i | i
Cc1cc(C)n(Cc2ccc(C(=O)NN)o2)n1 | i | i | + | i | i | i
CC1(C)OC2C(O1)[C@@H](CO)O[C@H]2n1cnc2c(N)ncnc21 (some centres undefined) | i | i | i | i | i | i
N#Cc1ccccc1S(=O)(=O)N1CCC(C(=O)NCc2ccccc2CN2CCCC2)CC1 | i | i | i | i | nt | i
Cc1cccc(C)c1NC(=O)Cc1cccs1 | i | 77.6 | i | i | i | i
Cc1ccc2oc(=O)c(/C=C(\O)c3sc(C)nc3C)nc2c1 | i | i | i | 123 | i | i
Cc1ccccc1C(=O)NC(=S)NCC1CCCO1 (centres undefined) | i | i | i | i | i | i
O=C(NCC(c1ccco1)N1CCCC1)c1ccc(Cl)c(S(=O)(=O)N2CCc3ccccc32)c1 (centres undefined) | i | i | + | i | nt | i
C(#Cc1ccccc1)C[N+]1(CC#Cc2cccc3ccccc23)CCCC1 | i | i | i | i | i | i
CN(CC(=O)NC1(C)CCS(=O)(=O)C1)S(=O)(=O)c1ccc(Cl)cc1 (centres undefined) | i | i | i | i | i | i
COc1ccc(O)c(C(=O)c2cc(C#N)c(=O)n(-c3c(C)n(C)n(-c4ccccc4)c3=O)c2)c1 | i | i | i | 85.7 | i | i
CCCCCCN1C[C@H](O)[C@@H](n2cc(C3CC3)nn2)C[C@@H]1c1ccc(OC)cc1 | nt | i | + | i | nt | nt
SMILES | IDE cell activ | CRFBP-R2 block | Myeloid diff MLP | CRFBP-R2 agonist | TPT1 inh | IDE inh
O=C1C(C2=C(O)c3ccccc3C2=O)=Nc2ccccc21 | i | i | + | i | i | i
CC1=NOC(=O)/C1=C\c1ccc(-c2cccc(Cl)c2)o1 | i | i | i | 63.6 | i | i
COc1cc(CCC(=O)NC2(C)CCS(=O)(=O)C2)cc(OC)c1OC (centres undefined) | i | 53.1 | i | i | nt | i
COC(=O)Cn1c(=NC(=O)c2sc3ccccc3c2Cl)sc2cc(S(N)(=O)=O)ccc21 | i | i | i | i | i | 20.3
Cn1c(-c2ccccc2[N+](=O)[O-])[n+](C)c2ccccc21 | i | i | + | i | i | i
CC1CCCCN1C(=O)c1ccc(C(=O)c2ccccc2)cc1 (centres undefined) | i | i | i | i | nt | i
N#C/C(=C\c1ccc(-c2ccc(C(=O)O)cc2)o1)c1nc2ccccc2[nH]1 | i | i | + | 140.8 | nt | nt
